# Screens (PubChem BioAssay)
# SENP8 block-1: SENP8 protease inhibition; Q96LD8; purified SENP8, Z-RLRGG-aminoluciferin cleavage, luminescence; inhibition, % at 10 µM; 330,000 compounds, 1.2% hits; in the data active = inhibition above about 50%
# PPC-1+TRAIL kill: compounds killing PPC-1 cancer cells with TRAIL present (potentiator screen, no TRAIL-free arm) | PPC-1 cells + TRAIL, ATPLite viability luminescence | cell killing (% activity), % at 4 µM or 5 µM | AID 1443 | 220,000 compounds, 0.41% hits;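 active = cell killing above 50% in the first pass at 4 µM, then a duplicate retest at 5 µM averaging 50% or more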;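 also: plate controls were cells with TRAIL plus DMSO for no effect and medium-only wells lacking cells for full effect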
# SENP8 block-2: SENP8 (human) protease inhibition. Q96LD8. recombinant SENP8, Nedd8 substrate fluorescence. inhibition, % at 20 µM. 360,000 compounds, 0.64% hits. AID 602440; in the data active = inhibition mostly above about 40%, no sharp cut-off; inactive = mostly below about 27%
# C8 TRAIL sens: caspase-8 TRAIL sensitization; NB7+C8 cells + TRAIL, ATPlite viability luminescence; 360,000 compounds, 1% hits; inhibition (viability loss, TRAIL sensitization), % at 10 µM;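 active = compounds causing at least 50% loss of cell viability in the single-dose screen, relative to plate controls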
# SENP6 block: SENP6 protease inhibition; 330,000 compounds, 1.8% hits; Recombinant SENP6 catalytic domain, aminoluciferin luminescence; Q9GZR1; inhibition, % at 10 µM;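 active = inhibition above about 50% at the single tested dose, limit read from the data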;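 also: plate controls were DMSO wells with enzyme for no effect and DMSO wells lacking enzyme for full effect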
# Target sequence (Q9GZR1 628-1112 limits assumed): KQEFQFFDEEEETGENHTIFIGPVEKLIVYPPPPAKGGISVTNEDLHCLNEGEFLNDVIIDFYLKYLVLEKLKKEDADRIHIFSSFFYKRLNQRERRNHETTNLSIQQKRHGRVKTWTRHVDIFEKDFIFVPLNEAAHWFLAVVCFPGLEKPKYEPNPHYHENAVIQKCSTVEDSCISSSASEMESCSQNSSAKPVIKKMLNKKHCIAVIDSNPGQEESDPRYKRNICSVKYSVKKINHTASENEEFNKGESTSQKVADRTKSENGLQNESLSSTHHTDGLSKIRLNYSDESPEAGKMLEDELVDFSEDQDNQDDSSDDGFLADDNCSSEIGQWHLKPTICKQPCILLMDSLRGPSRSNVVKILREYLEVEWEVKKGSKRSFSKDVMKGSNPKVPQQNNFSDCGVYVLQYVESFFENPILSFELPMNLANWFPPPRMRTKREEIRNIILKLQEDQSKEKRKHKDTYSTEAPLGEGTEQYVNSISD
# SENP7 inh: SENP7 protease inhibition; inhibition, % at 5 µM; 330,000 compounds, 1.5% hits; Q9BQF6; recombinant SENP7, Z-RLRGG-aminoluciferin luminescence, 40 min;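 active = inhibition above about 50% at the single test dose, limit read from the data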;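 also: plate controls were DMSO with enzyme for no effect and no enzyme buffer wells for full effect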
# SENP8 confirm: confirmation of human SENP8 protease inhibitors. shares compounds with SENP7 inh. Recombinant SENP8, Z-RLRGG-aminoluciferin luminescence, 60 min. inhibition, % at 12.5 µM. 6,200 compounds, 40% hits;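 active = mean inhibition across replicates above about 50%, limit read from the data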
# SENP6 conf: human SENP6 inhibition, confirmed; shares compounds with SENP7 inh; inhibition, % at 12.5 µM; 6,200 compounds, 58% hits; AID 488915; recombinant SENP6, Z-RLRGG-aminoluciferin luminescence
# SENP7 conf: confirmation of human SENP7 protease inhibitors; 6,200 compounds, 69% hits; AID 488917; recombinant SENP7, Z-RLRGG-aminoluciferin luminescence, 40 min; inhibition, % at 12.5 µM; shares compounds with SENP7 inh
# Casp3 SENP sel: inhibits human caspase-3 in SENP selectivity test; shares compounds with SENP7 inh; purified caspase-3, Z-DEVD-aminoluciferin luminescence, 60 min; inhibition, % at 12.5 µM; 6,200 compounds, 60% hits; AID 488918;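 active = mean inhibition above about 50%, limit read from the data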;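 also: plate controls were enzyme with DMSO for no effect and wells without caspase-3 for full effect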
# Luc interf: counter-screen for SENP inhibitors: luminescence interference; shares compounds with SENP7 inh; Pre-incubated SENP8/Z-RLRGG-aminoluciferin, luciferase luminescence interference; inhibition, % at 12.5 µM; 6,200 compounds, 39% hits; AID 488919;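 active = mean inhibition above about 50% when retested at one dose, limit read from the data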;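 also: plate controls were DMSO wells with completed reaction for no effect and substrate without enzyme for full effect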
# Starred values were filed as active, the others as inactive; i = inactive; · = no result shown; ! = a repeat was not active. A selection: hits, their analogues and other compounds. The true share with any hit is near 3%.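 The calls were made as follows, unless noted: active = mean inhibition above about 50% in the one-dose retest (limit read from the data); inactive = the rest.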
SMILES,SENP8 block-1,PPC-1+TRAIL kill,SENP8 block-2,C8 TRAIL sens,SENP6 block,SENP7 inh,SENP8 confirm,SENP6 conf,SENP7 conf,Casp3 SENP sel,Luc interf
CC(C)(C)NC(=S)N1CCC(C(=O)c2ccc(Cl)cc2)CC1,4,·,18,-3,21,2,·,·,·,·,·
OC1(c2ccccc2)c2ccccc2-c2ncccc21 (stereo not given),-1,1,11,6,-24,0,·,·,·,·,·
COc1cccc(CNC(=O)c2ccc(C)c(NC3=NC4CS(=O)(=O)CC4S3)c2)c1 (stereo not given),-8,·,16,-9,-21,0,·,·,·,·,·
Cc1ccc(S(=O)(=O)N2CCOC23CCN(C(=O)c2ccccc2Br)CC3)cc1,0,·,10,-11,-10,-2,·,·,·,·,·
CCCN1C(=O)c2ccc(C(=O)Nc3ccccc3C(=O)O)cc2C1=O,79*,·,18,4,89*,16,86*,85*,97*,44,89*
c1ccc(CSc2nc3ccccc3[nH]2)cc1,69*,24,17,26,-13,77*,62*,72*,94*,80*,24
COc1ccc(NC(=S)Nc2cccc3cnccc23)cc1,-7,57*,-31,-2,88*,67*,11,40,22,7,4
COc1ccc(/C=C/C(=O)c2ccccn2)cc1,17,6,-22,-1,27,15,·,·,·,·,·
COc1ccc(/C=C/C(=O)c2ccoc2)cc1,-17,10,-12,-1,6,-6,·,·,·,·,·
CN(Cc1ccccc1)C(=O)c1nc2ccccn2c1CN1CCC(N2CCOCC2)CC1,8,-6,13,0,-5,5,·,·,·,·,·
Cc1n[nH]c(=O)nc1N/N=C/c1ccc(O)c([N+](=O)[O-])c1,36,13,55*,-2,65*,65*,50*,39,82*,77*,8
CCc1ccc(NSc2ccccc2[N+](=O)[O-])cc1,2,6,26,14,-15,56*,7,8,-7,0,1
CCCOc1ccc(CSc2nc3ccccc3[nH]2)cc1,88*,27,16,53*,91*,95*,92*,97*,102*,88*,58*
COc1ccc(C(=O)c2c(C(F)(F)F)oc3c2C(=O)c2ccccc2C3=O)cc1,47,21,81*,98*,70*,27,27,70*,15,72*,-6
O=C(Nc1ccc(N2CCOCC2)cc1)c1nc2ccccc2s1,75*,33,37,16,95*,98*,-23,12,26,17,45
CCN(CC)CCN1C(=O)Cn2c(C)c(C)c3cccc1c32,-8,11,20,5,-14,58*!,-5,3,0,0,0
COc1ccc(S(=O)(=O)N2CCOCC2)cc1NC(=O)CSc1nnc(C2CC2)n1N,-5,-1,7,2,-7,-1,·,·,·,·,·
O=C(Nc1ccc2c(c1)OCCO2)C1c2ccccc2OCC(=O)N1Cc1ccco1 (stereo not given),·,·,8,-6,·,·,·,·,·,·,·
CC(=O)N1CCc2cc([N+](=O)[O-])ccc21,·,·,31,-12,·,·,·,·,·,·,·
CCN1CCN(c2nc3c(C)cccn3c(=O)c2/C=C(\C#N)C(=O)NCCOC)CC1,-12,·,-296,-32,-11,-9,·,·,·,·,·
Cc1nc2ccc(NC(=O)c3cc(Cl)ccn3)cc2s1,60*,·,2,14,74*,68*,11,30,59*,37,8
CC(C)c1ccccc1NC(=O)CNCCOc1ccccc1F,-3,·,17,-10,-30,-3,·,·,·,·,·
Cc1ccccc1NCC(=O)N/N=C/c1ccc([N+](=O)[O-])cc1,-3,2,19,15,5,-8,·,·,·,·,·
CCC(C)c1ccc(NC(=O)c2cccs2)cc1 (stereo not given),87*,25,13,60*,90*,84*,92*,93*,99*,76*,82*
CN(C)c1oc(-c2ccccc2)nc1C#N,-1,-8,-311,-9,11,17,·,·,·,·,·
SMILES,SENP8 block-1,PPC-1+TRAIL kill,SENP8 block-2,C8 TRAIL sens,SENP6 block,SENP7 inh,SENP8 confirm,SENP6 conf,SENP7 conf,Casp3 SENP sel,Luc interf
Cc1csc(NC(=O)c2cccs2)n1,3,-2,3,14,17,31,·,·,·,·,·
Cn1cc(CN2CCC(N3CCNC(=O)CC3)CC2)c(-c2ccccc2F)n1,-4,4,8,-9,0,-6,·,·,·,·,·
Cc1cccc(C(=O)Nc2ccc(O)cc2C(=O)O)c1,88*,2,13,2,93*,77*,88*,90*,100*,95*,91*
CCN(CC)S(=O)(=O)c1cccc(C(=O)NC(C)C(c2cccs2)N2CCCC2)c1 (stereo not given),1,1,11,-1,4,-1,·,·,·,·,·
CCN(CC)CCNc1ccc(CO)c2sc3ccccc3c(=O)c12,8,25,15,12,15,6,·,·,·,·,·
CC(C)(C)C(=O)OCc1nc(-c2ccc3c(c2)OCCO3)cs1,86*,·,14,15,89*,88*,90*,90*,71*,77*,59*
O=C(O)c1ccc(COc2ccc3c4c(c(=O)oc3c2)CCC4)o1,91*,-26,-193,3,82*,93*,94*,95*,100*,65*,94*
Cc1ccccc1-c1nnc(-c2ccc(Cl)cc2)o1,58*,21,17,-8,10,75*,20,17,23,13,-3
CCN1CCN(C(=O)CSc2cc(=O)n(C)c3ccccc23)CC1,-1,3,-13,-1,-15,90*,8,5,4,0,1
CC(=O)c1ccc(NC(=O)Cc2ccsc2)cc1,-15,·,-1,5,-18,-15,·,·,·,·,·
Cc1ccc(S(=O)(=O)N2CCC(C(=O)NCCc3ccccc3)CC2)cc1,1,-5,6,-4,2,9,·,·,·,·,·
CN=C1S/C(=C\c2cccc(Cl)c2Cl)C(=O)N1C,67*,·,·,·,77*,49,-10,41,38,17,11
O=C(Nc1ccc2c(c1)CCCN2C(=O)c1ccccc1)c1ccccc1,78*,·,8,16,84*,83*,12,85*,97*,85*,67*
